Shown are actives, neighbours in structure and some others; about 21% of the full set was active somewhere.
NS1 function inh: inhibitors of influenza NS1 protein function; Potency, µM (series often up to 46.1 µM); 270,000 tested, 0.4% active; AID 2326; calls by dose curve; note: actives are rising curves; nearly all actives have a fitted effect of over 50% in size
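Growth recovery, yeast-based: influenza A NS1 expressed in S. cerevisiae causes slow growth, and suppressors are detected by OD600. The parent strain without NS1 is used as positive control.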
Shiga toxin inh: blocks Shiga toxin action in Vero cells; 290,000 tested, 9.2% active; Vero cells, Shiga toxin protein synthesis inhibition reporter; AID 2315; inhibition, % at 38.7 µM; in the data active = inhibition mostly above about 28%, no sharp cut-off; inactive = mostly below about 43%
Cycloheximide cs: counter-screen hit for Shiga toxin inhibitors, cycloheximide; max response, %; 300,000 tested, 12% active; cell reporter, cycloheximide protein synthesis inhibition counterscreen; AID 2314; in the data active = max response mostly above about 13%, no sharp cut-off; inactive = mostly below about 14%; note: read at 38.3 µM for the half of the compounds with a filed dose
Pf growth 96h: inhibits malaria parasite growth, 96 h; P. falciparum luciferase reporter growth, 96 h; Potency, µM (doses to about 28.7 µM), actives largely listed as inhibitors; 320,000 tested, 6.9% active
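Infected RBCs, 2% Hct / 0.05% parasitemia final; luciferase-reporter P. falciparum; cpd 96 h, 37 C, 5% CO2; luciferase detection reagent; luminescence.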
FBPA Giardia inh: blocks Giardia fructose-bisphosphate aldolase activity. 290,000 tested, 0.71% active. purified Giardia FBPA. AID 2451. A8B2U2. Potency, µM (doses to about 59.6 µM), actives largely listed as inhibitors; note: nearly all actives have a fitted effect of over 55% in size
Target sequence (A8B2U2 whole entry, looked up): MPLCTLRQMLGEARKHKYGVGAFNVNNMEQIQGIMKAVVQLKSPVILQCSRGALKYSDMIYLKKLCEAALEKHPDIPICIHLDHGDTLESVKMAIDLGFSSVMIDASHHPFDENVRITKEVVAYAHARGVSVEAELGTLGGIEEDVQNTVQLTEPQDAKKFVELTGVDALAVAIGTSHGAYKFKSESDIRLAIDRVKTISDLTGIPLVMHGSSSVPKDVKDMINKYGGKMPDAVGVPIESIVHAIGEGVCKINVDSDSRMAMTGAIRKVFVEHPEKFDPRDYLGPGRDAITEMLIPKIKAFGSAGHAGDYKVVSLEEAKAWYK
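Giardia FBPA (40 nM reagent) was preincubated 10 min at RT with compound (up to 57.5 uM final), then substrate plus GAPDH/TPI/NAD/arsenate coupling system with diaphorase/resazurin was added; resorufin fluorescence (525/598 nm) was read after 20 min.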
Pf growth 48h: P. falciparum growth inhibition at 48 hours (one generation). P. falciparum luciferase growth in erythrocytes, 48 h. Potency, µM (titrated, usually from 28.7 µM), most hits filed as inhibitors. 310,000 tested, 5.9% active. AID 504832
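First compound was added to culture medium, then infected red cells at 0.1% parasitemia and 2% hematocrit (final). After incubation at 37 C under 5% CO2, luciferase detection reagent was dispensed and light output recorded.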
Each line names hits and unclear results; the compound was inactive in the other large screens. Unless noted, calls come from the whole dose curve; as a rule, active = well fitted curve in the direction sought with a large enough effect; inconclusive = small, poorly fitted or top-dose-only effect, or another doubt; inactive = no such curve, though single readings can be large; an effect the other way counts as inactive or inconclusive.

O=C(Nc1ccc2c(c1)CCC2)c1cnn2c1NC(c1ccco1)CC2C(F)(F)F (stereo unspecified)	Shiga toxin inh 90.0, Cycloheximide cs 51.8 (no result: Pf growth 96h)
CC1(C)CCC(C)(C)c2cc(NC(=O)c3ccc(C(=O)O)cc3)ccc21	none (no result: NS1 function inh, Shiga toxin inh, Cycloheximide cs, FBPA Giardia inh)
Cn1c(C(=O)O)c(CC(=O)N2CCC(Cc3ccccc3)CC2)c2ccccc21	Pf growth 96h inconclusive
Cc1c(C(=O)Nc2cccnc2Cl)oc2ccccc12	Shiga toxin inh 81, Cycloheximide cs 26
CC1CCCN(C(=O)CSc2cnc3ccccc3n2)C1 (stereo unspecified)	Shiga toxin inh 111, Cycloheximide cs 58 (no result: Pf growth 48h)
CC(C)C(C(=O)N1CCN(C(=O)OC(C)(C)C)CC1)n1cc(-c2cn([C@@H](C)C(=O)N3CCN(C(=O)OC(C)(C)C)CC3)nn2)nn1 (stereo partly specified)	NS1 function inh inconclusive
COc1ccc(NC(=O)CN(C)C(=O)C23CC4CC(CC(C4)C2)C3)cc1	Pf growth 96h inconclusive
CCN1C(=O)C(=O)N(CC(=O)Nc2ccccc2OC(F)F)C1=O	Pf growth 96h inconclusive (no result: NS1 function inh, Shiga toxin inh, Cycloheximide cs, FBPA Giardia inh)
CCc1n[nH]c(=S)n1/N=C/c1c(O)ccc2ccccc12	Pf growth 96h inconclusive (no result: Shiga toxin inh)
Cc1cccc(OCc2nnc(SCCC(=O)O)n2-c2ccccc2)c1	Pf growth 96h inconclusive (no result: Shiga toxin inh)
COC(=O)/N=C(/Cc1ccc(OC)cc1)c1ccc(OC)cc1	Shiga toxin inh 55.9, Cycloheximide cs 17.5
O=C(N/N=C1\CCCCc2ccccc21)c1ccccn1	Shiga toxin inh 90, Cycloheximide cs 44, FBPA Giardia inh inconclusive (no result: NS1 function inh)
CCOc1nc(-c2ccncc2)nc2ccccc12	Pf growth 96h inconclusive, Pf growth 48h inconclusive
COc1cc(S(=O)(=O)Nc2ccc(C)cc2)ccc1N=Cc1c(C)c(C#N)c(=O)n(C)c1O	none (no result: NS1 function inh)
C/C(CC(=O)Nc1cccc(Cl)c1Cl)=N\NC(=O)c1ccccc1C	Cycloheximide cs 11, Pf growth 96h inconclusive, Pf growth 48h inconclusive
COc1ccc(CCN(C)C(=S)Nc2cccc(C)c2)cc1OC	Pf growth 96h inconclusive, Pf growth 48h 1.65µM
O=C1/C(=C\c2ccc(Br)o2)SC(=Nc2ccccc2)N1c1ccccc1	Pf growth 96h 9.3µM, Pf growth 48h inconclusive
CCOc1cc(N2CCOCC2)c(OCC)cc1NC(=O)[C@H](C)N1C(=O)C2CC=CCC2C1=O (stereo partly specified)	none (no result: NS1 function inh)
CC1(C)CC(=O)C/C(=N\NC(=O)C2CC2c2ccccc2)C1 (stereo unspecified)	Shiga toxin inh 44 (no result: NS1 function inh)
CN1CCN(C(=O)c2cnn3c(C(F)(F)F)cc(-c4cccs4)nc23)CC1	Pf growth 96h inconclusive
COC(=O)c1ccc(C(NC(=O)OCc2ccccc2)/C(=C/[C@@H](C)C(=O)N(C)C)c2cccnc2)cc1 (stereo partly specified)	none (no result: NS1 function inh, Shiga toxin inh, Cycloheximide cs, Pf growth 96h, Pf growth 48h)
c1ccc(-c2nc(N3CCCCCC3)nc(-n3ccnc3)n2)cc1	Pf growth 48h inconclusive
CC1CCN(S(=O)(=O)c2ccc(S(=O)(=O)N3CCC4(CC3)OCCO4)cc2)CC1	none
C=C(C)CNC(=O)CCc1nnc(C2(c3ccc(Cl)cc3)CCC2)o1	Shiga toxin inh 75, Cycloheximide cs 44, Pf growth 96h inconclusive
CN1CCN(Cc2ccc(OCc3ccccc3)cc2)CC1	Shiga toxin inh 94, Cycloheximide cs 27, Pf growth 96h inconclusive
COc1ccc(NC2SC(=O)N(C)C2=O)cc1 (stereo unspecified)	Shiga toxin inh 49
C[C@@H](O)C#C[Si](C)(C)c1ccccc1	none (no result: NS1 function inh, Shiga toxin inh, Cycloheximide cs, Pf growth 96h, Pf growth 48h)
COc1cccc(CN2CCNC(=O)C2CC(=O)NCCn2ccc3ccccc32)c1OC (stereo unspecified)	Pf growth 96h inconclusive, FBPA Giardia inh inconclusive, Pf growth 48h 11.7µM
CSc1ccccc1NC(=O)c1cc(-c2cccs2)on1	Shiga toxin inh 55.8 (no result: Pf growth 96h)
COc1ccc2[nH]cc(C=O)c2c1	none (no result: FBPA Giardia inh)
O=C(OCc1nnc(-c2ccc(Br)cc2)o1)c1ccco1	Cycloheximide cs 28, Pf growth 96h inconclusive
CCCCN(C(=O)CSc1nnc(-c2ccc(Cl)cc2)o1)c1c(N)n(CC(C)C)c(=O)[nH]c1=O	Pf growth 96h inconclusive, Pf growth 48h 13µM (no result: NS1 function inh, Shiga toxin inh, Cycloheximide cs, FBPA Giardia inh)
COc1ccc(-c2nc(-c3ccccc3OC)no2)cc1OC	Shiga toxin inh 162, Cycloheximide cs 66
O=C(NC1CCCC1)c1c(O)nc2sccn2c1=O	Pf growth 96h inconclusive (no result: NS1 function inh, Shiga toxin inh, Cycloheximide cs, FBPA Giardia inh)

Screening results deposited in PubChem by National Center for Advancing Translational Sciences (NCATS).
